Sampled rows, rich in hits. Any-hit rate of the full collection: about 3%.
Wnt act: Wnt/beta-catenin pathway activators, primary screen, cell-based, plate reader, single point; Wnt/beta-catenin reporter cell assay, activator; activation, % at 9.35 µM; 1.2% of 300,000 active; AID 743398, 2014; in the data active = activation above about 30%, passing the limit was not always enough; inconclusive = no clear call, values can overlap the other calls;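 also: 0% = neutral control wells and 100% = positive control wells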
Vif imaging: HIV Vif self-association inhibitors, primary screen, imaging, HEK293T, single point; HEK293T cells, Vif self-association by quenched fluorescence, 24 h; inhibition, % at 7.49 µM; 0.35% of 340,000 active; in the data active = inhibition above about 50%, passing the limit was not always enough; inconclusive = no clear call, values can overlap the other calls; inactive = below about 31%
MITF act: activators of MITF-driven TRPM1 promoter reporter, primary screen, cell-based, SK-MEL-5, luciferase, single point; 0.75% of 300,000 active; activation, % at 12.5 µM; SK-MEL-5 TRPM1-promoter luciferase, 24 h; % of positive control, neutral wells = 0;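 active = mean activation of at least 80% with every replicate also reaching 80%; inconclusive = mean reaches 80% but some replicate falls short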;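 also: 0% = neutral control wells and 100% = parthenolide positive control wells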
PfHsp90 set2: growth inhibition of PfHsp90-expressing yeast, primary screen, antimalarial PfHsp90 inhibitor project, S. cerevisiae, BacTiter-Glo luminescence, single point, set 2. inhibition, % at 9.4 µM. BacTiter-Glo ATP, 48 h; yeast lacking PDR1 and PDR3 efflux regulators. 0.32% of 310,000 active;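 active = every replicate shows inhibition above about 80%, whatever the replicate mean, limit read from the data; inconclusive = mean inhibition reaches the set limit but some replicate falls short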;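 also: 0% = DMSO neutral controls and 100% = 20 µM radicicol positive controls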
esBAF inh: Bmi1 luciferase reporter increase in mESCs, primary screen, esBAF inhibitor project, mouse ES cells, Bmi1 luciferase knock-in, single point. 24 h; 100% = twice the neutral-well signal. reporter increase, % at 12.5 µM. 2% of 350,000 active. AID 602393, 2012; in the data active = activation above about 40%; inconclusive = no clear call, values can overlap the other calls;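 also: 0% = median of the plate's neutral control wells and 100% = double that signal; a rise in the Bmi1 reporter signal indicates esBAF inhibition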
N-glyco inh: increase of ERlucT glycosylation luciferase signal, primary screen, N-linked glycosylation inhibitor project, D54 ERlucT cells, luminescence, set 2 | reporter increase, % at 12.5 µM | D54 ERlucT glycosylation luciferase reporter, 24 h; percent of 100 nM tunicamycin response | 0.23% of 360,000 active | AID 588692, 2011;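 active = mean luciferase reporter signal, scaled so untreated is 0 and the glycosylation-blocking control 100, at or above a set limit in every replicate; inconclusive = mean reaches the limit but not every replicate does; inactive = mean below the limit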;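 also: luciferase carries N-glycosylation sites so blocking glycosylation raises the light; 0% = median of neutral control wells and 100% = median of 100 nM tunicamycin wells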
* hit, by the source's call.

How did CN(C)N=Nc1ccc(S(=O)(=O)/N=C(\O)c2ccccc2)cc1 do in these assays?
Wnt act: -0.3; Vif imaging: -2.6; PfHsp90 set2: -28.9; esBAF inh: -3.4; N-glyco inh: 3.7

What do the screens show for `C[C@@H]1CCCCO[C@@H](CN(C)S(=O)(=O)c2cccs2)[C@@H](C)CN([C@H](C)CO)C(=O)c2cc(NS(=O)(=O)c3cccs3)ccc2O1`?
esBAF inh: -2.1

What do the screens show for `CC(C)c1ccc(OCC(=O)Nc2ccc(OC(F)(F)F)cc2)cc1`?
Vif imaging: -4.1; MITF act: -11.4; PfHsp90 set2: 11.6; N-glyco inh: -0.6

How did COC(=O)c1ccccc1NC(=O)c1ccc2nccnc2c1 do in these assays?
Wnt act: -0.8; Vif imaging: -3.6; MITF act: 10.0; PfHsp90 set2: 1.2; esBAF inh: 11.0; N-glyco inh: -1.2

What do the screens show for `CC[C@@H](C)[C@@H](C(=O)N1CCN(C(=O)OC(C)(C)C)CC1)n1cc(CCCN=C(NC(=O)OC(C)(C)C)NC(=O)OC(C)(C)C)nn1`?
Wnt act: -1.5; Vif imaging: -2.4; MITF act: -0.6; PfHsp90 set2: -15.4; esBAF inh: -0.2; N-glyco inh: -2.5

How did COc1ccc(NC(=O)NCCC2=CCCCC2)cc1 do in these assays?
Wnt act: 52.0*; Vif imaging: -1.3; MITF act: 56.1; PfHsp90 set2: 13.1; N-glyco inh: -3.1

Results for O=C(Nc1cccc(O)c1)c1cc(-c2cccs2)on1 ?
Wnt act: 9.9; Vif imaging: -2.5; MITF act: 88.0*; PfHsp90 set2: -30.5; esBAF inh: 81.4*; N-glyco inh: -7.7

What do the screens show for `Cc1nn(-c2ccc3ccccc3c2)c(=O)c2ccccc12`?
Wnt act: 61.3*; Vif imaging: 8.7; MITF act: 54.8; PfHsp90 set2: 3.7; N-glyco inh: -6.5

What do the screens show for `CC(C)(C)[C@H]1COC(=O)CCC/C=C/C[C@H](CC(=O)NCCO)C(=O)N1`?
Wnt act: 1.5; Vif imaging: inconclusive; MITF act: 0.7; PfHsp90 set2: 14.7; esBAF inh: 0.7; N-glyco inh: 1.8

What do the screens show for `COc1ccc(C2C(C(=O)NCc3ccco3)c3ccccc3C(=O)N2C)cc1` (stereo unspecified)?
Wnt act: -1.8; Vif imaging: -6.4; MITF act: 2.3; N-glyco inh: -0.7

Results for Cc1cc(Nc2ccccc2)n(-c2nc3ccccc3[nH]2)n1 ?
Wnt act: -2.2; Vif imaging: -5.6; MITF act: 2.3; PfHsp90 set2: -17.5; esBAF inh: -0.8; N-glyco inh: 15.0

Results for Cc1ccn2c(=O)nc(SCC(=O)c3ccccc3)nc2c1 ?
Wnt act: 28.3; Vif imaging: 16.5; MITF act: 74.6; esBAF inh: 42.3*; N-glyco inh: -0.1

What do the screens show for `CN(CC(=O)Nc1ccccc1Br)c1ncnc2sccc12`?
Wnt act: -5.7; Vif imaging: -1.3; MITF act: -0.7; PfHsp90 set2: 3.1; esBAF inh: 0.8; N-glyco inh: -0.4

Results for O=C(NC1CCCCC1)c1ccc2ccccc2c1 ?
Wnt act: 49.3*; esBAF inh: 55.7*; N-glyco inh: -9.3

What do the screens show for `CN1CCC[C@H]1CCNC(=O)c1c(-c2ccsc2)sc2ccccc12`?
Wnt act: 0.0; Vif imaging: 1.7; MITF act: 11.5; PfHsp90 set2: 13.5; esBAF inh: 10.6; N-glyco inh: 1.0

Results for CC(=O)Nc1ccc(-c2cc(N)n(-c3ccccc3)n2)cc1 ?
Wnt act: 44.4*; Vif imaging: -5.7; MITF act: 48.1; PfHsp90 set2: 11.7; N-glyco inh: -2.1

How did COc1cc(NC(=O)c2cccc(C)c2)ccc1NC(=O)c1cc2ccccc2o1 do in these assays?
Wnt act: -3.2; Vif imaging: 11.0; MITF act: -38.8; PfHsp90 set2: 3.2; esBAF inh: 1.4; N-glyco inh: 4.1

How did CCOC(=O)CN1C(=O)S/C(=C/c2ccc(C)o2)C1=O do in these assays?
Wnt act: 0.4; Vif imaging: -3.5; MITF act: 12.9; PfHsp90 set2: -16.8; esBAF inh: 12.3; N-glyco inh: -0.6

What do the screens show for `O=C(Nc1cc([N+](=O)[O-])ccc1O)c1cccc([N+](=O)[O-])c1`?
Wnt act: 5.6; Vif imaging: -14.7; MITF act: 30.7; PfHsp90 set2: 8.4; esBAF inh: 25.1; N-glyco inh: 3.5

Results for Cc1cccc(OCC(=O)Nc2cccc(O)c2)c1 ?
Wnt act: 33.8*; Vif imaging: 18.0; PfHsp90 set2: 9.4; esBAF inh: 22.5; N-glyco inh: 1.0

What do the screens show for `Cc1cc(N)ccc1-c1cc2ccccc2oc1=O`?
Wnt act: 1.6; Vif imaging: 51.7*; MITF act: 23.3; PfHsp90 set2: -11.8; esBAF inh: 23.3; N-glyco inh: 2.4

What do the screens show for `CN(C(=O)CSc1nnc(-c2ccco2)o1)C1CCCCC1`?
Vif imaging: -5.1; MITF act: 47.5; PfHsp90 set2: 3.7; esBAF inh: 40.8*; N-glyco inh: -1.2

How did COc1ncccc1C(=O)Nc1c(-c2ccccc2)[nH][nH]c1=O do in these assays?
Wnt act: -2.2

How did N#C/C(=C(/O)CN1CCCCC1)c1nc(-c2ccc(Cl)cc2)cs1 do in these assays?
Vif imaging: -0.7; MITF act: 37.6; PfHsp90 set2: -8.1; esBAF inh: 59.9*; N-glyco inh: -0.9

What do the screens show for `COc1ccc(S(=O)(=O)N2CCC(=O)N2)cc1`?
MITF act: 0.3; PfHsp90 set2: 11.4

How did COc1cccc(C(=O)N(C)CC(=O)Nc2cccc3ccccc23)c1 do in these assays?
Wnt act: -0.4; Vif imaging: 8.2; MITF act: -8.5; PfHsp90 set2: 11.0; esBAF inh: -0.7; N-glyco inh: -0.9

Results for CCOc1cccc(C(=O)NC(=S)Nc2ccc3c(c2)OCCO3)c1 ?
Wnt act: -1.2; Vif imaging: 5.5; MITF act: 102.6*; PfHsp90 set2: 6.4; esBAF inh: inconclusive; N-glyco inh: 0.0

Results for CSCCC(=O)N1CCC(n2nccc2NC(=O)c2ccc3c(c2)OCO3)CC1 ?
Wnt act: 16.2; Vif imaging: -10.9; MITF act: 44.2; PfHsp90 set2: 5.9; esBAF inh: 60.8*; N-glyco inh: -1.8

What do the screens show for `COc1cc2c(cc1NC(=O)c1ccc3c(c1)OCO3)oc1ccccc12`?
Wnt act: 21.5; Vif imaging: 8.2; MITF act: 66.0; PfHsp90 set2: 19.9; esBAF inh: 47.0*; N-glyco inh: 0.2
